A selection: hits, their analogues and other compounds. The true share with any hit is near 5.7%.
KB-V1 cytotox: kills drug-selected multidrug resistant KB-V1 cells. KB-V1 MDR cells viability, CellTiter-Glo, 72 h. Potency, µM (highest dose often 46.1 µM), actives largely listed as cytotoxic. 400,000 compounds, 3.4% hits. AID 1347076; also: potency is read from the fitted curve at half-maximal effect; nearly all actives have a fitted effect of over 60% in size
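KB-V1 MDR subline cells in DMEM (phenol-red free, 10% FBS) exposed to compounds in qHTS concentration series for 72 h at 37 degrees C. Viability read by CellTiter-Glo luminescence; concentration-effect curves fitted after normalization and correction.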
KB-3-1 cytotox: kills parental KB-3-1 adenocarcinoma cells | KB-3-1 viability, CellTiter-Glo ATP luminescence, 72 h | Potency, µM (top dose mostly 46.1 µM), usual class: cytotoxic | 400,000 compounds, 1.4% hits; also: potency is read from the fitted curve at half-maximal effect; nearly all actives have a fitted effect of over 60% in size
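Multi-concentration cytotoxicity screen in KB-3-1 cells grown in DMEM lacking phenol red with 10% FBS. After 72 h at 37 °C with compound, ATP-dependent luminescence was recorded.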
A549 tox: kills or reduces viability of A549 cells in Nrf2 counter-screen; A549 ARE-Fluc cells, CellTiter-Fluor viability, 18-24 h; Potency, µM (top dose mostly 46 µM), for the others: top-dose activity change, negative = cytotoxicity, hits mostly inhibitors; 390,000 compounds, 0.16% hits; AID 504648; also: potency is read from the fitted curve at half-maximal effect
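A549 ARE_Fluc cells in 5% FBS OPTI-MEM were exposed to compounds in concentration-response for 18-24 h at 37 deg C. Viability was read by CellTiter-Fluor fluorescence (Ex 405/Em 525) after 30 min, before the luciferase read.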
Giardia killer: kills Giardia lamblia | activity change, % at 7.66 µM, hits read low | 340,000 compounds, 0.15% hits | AID 540267 | Giardia lamblia trophozoite viability; in the data active = activity change below about -80%; inconclusive = between about -30% and that limit;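 also: parasites exposed to compound for two days anaerobically before the ATP read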
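Giardia lamblia trophozoites (100 cells/well) were incubated with compounds for 48 h at 37 deg C under anaerobic conditions. Viability was read as ATP content by one-step luminescence after 15-30 min at room temperature.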
Nrf2 inh: blocks Nrf2 signaling | AID 504444 | 360,000 compounds, 2.1% hits | Potency, µM (top dose mostly 46 µM), without a hit: top-dose activity change, negative = inhibition, actives largely listed as inhibitors | A549 ARE-Fluc reporter, luciferase luminescence, 18-24 h; also: potency is read from the fitted curve at half-maximal effect; nearly all actives have a fitted effect of over 60% in size
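In this cell-based qHTS, ARE-driven firefly luciferase in A549 cells reports Nrf2 activity; the luminescent signal after BugLite lysis is the measured value, with a prior CellTiter-Fluor read for cell health.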
PI4K2A block: blocks human PI4K2A kinase activity; purified PI4K2A, ADP-Glo luminescence, 1 h; stronger effect = lower value; Q9BTU6; activity change, negative = inhibition, % at 76.9 µM; AID 1346378; 420,000 compounds, 0.13% hits; in the data active = activity change below about -50%; inconclusive = mostly about -30% to -49%;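 also: -100% = wells without enzyme as full effect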
Target sequence (Q9BTU6 whole entry, looked up): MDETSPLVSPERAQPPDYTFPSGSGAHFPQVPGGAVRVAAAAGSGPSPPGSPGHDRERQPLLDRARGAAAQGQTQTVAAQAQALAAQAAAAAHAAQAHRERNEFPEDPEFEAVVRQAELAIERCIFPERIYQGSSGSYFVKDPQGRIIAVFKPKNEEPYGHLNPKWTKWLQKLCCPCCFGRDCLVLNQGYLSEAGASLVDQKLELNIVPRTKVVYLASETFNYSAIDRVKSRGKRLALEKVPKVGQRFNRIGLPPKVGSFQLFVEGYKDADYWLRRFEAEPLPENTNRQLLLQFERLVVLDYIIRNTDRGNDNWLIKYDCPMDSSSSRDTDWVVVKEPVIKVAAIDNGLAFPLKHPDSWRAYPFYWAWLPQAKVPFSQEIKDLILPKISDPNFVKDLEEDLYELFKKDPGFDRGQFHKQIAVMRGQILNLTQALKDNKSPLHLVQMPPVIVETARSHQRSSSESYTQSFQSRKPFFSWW
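ADP-Glo luminescence measured ADP generated by PI4K2A enzyme (4 ug/mL before mixing) with 1.2 mM PI substrate (pre-mix) and 300 microM ATP (pre-mix). Tris pH7.5 buffer with MgCl2, Triton X-100; 1 h reaction at ambient temperature.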
An asterisk follows results filed as active; i = inactive; u = inconclusive; x = not tested or not shown. Unless noted, calls follow the shape of the dose curve; as a rule, active = well fitted curve in the direction sought with a large enough effect; inconclusive = small, poorly fitted or top-dose-only effect, or another doubt; inactive = no such curve, though single readings can be large; an effect the other way counts as inactive or inconclusive. Unless noted, % is scaled to controls: 0 for no effect and ±100 for the full control effect.

SMILES | KB-V1 cytotox | KB-3-1 cytotox | A549 tox | Giardia killer | Nrf2 inh | PI4K2A block
Cc1cccc(Oc2nc3ccccn3c(=O)c2/C=C(\C#N)c2nc3ccccc3s2)c1C | i | u | -10% | x | 7% | 1
CN(C)c1ncc(S(=O)(=O)c2ccccc2)c(-c2ccccc2Cl)n1 | 18µM* | i | u | -4 | 25% | 2
COc1ccc(NC(=O)Nc2sc3nc4n(c(=O)c3c2C)CCC(C)CC4)cc1OC (centres undefined) | u | i | 2% | x | -19% | -3
COc1ccccc1CNC(=O)c1cc(Sc2cccc(Cl)c2)nc2ccccc12 | x | x | 6% | x | x | -9
Cc1cc2nc3ccc(=[N+](C)C)cc-3sc2cc1N | 16µM* | u | -20% | 39 | u | u
COc1ccccc1N1CCN(S(=O)(=O)c2ccc(-c3ccno3)cc2OC)CC1 | i | i | -13% | x | x | -2
Cc1c(-c2ccccc2)oc2c(C(=O)N3CCN(c4ccccc4F)CC3)cccc2c1=O | 4.6µM* | u | 1% | 10 | 6% | 5
COC(=O)[C@]12C[C@H](CC(=O)N3CCN(C(=O)C4CC4)CC3)C(=O)N(CCc3ccc(OC)c(OC)c3)C1=C[C@H](C(C)(C)C)O[C@@H]2C | x | x | x | x | x | -5
CCOC(=O)N1CCC(NC(=O)c2cc(C(=O)NCc3ccc(F)cc3)ccc2CO)CC1 | i | i | -8% | -16 | -24% | 1
CCCC1=Nc2cc(C(=O)NC3CCCC3)ccc2Sc2ccc(C)cc21 | x | x | -1% | x | u | -1
N#Cc1ccc(NC(=O)OC2CCC23CCC(c2ccccc2)CC3)cc1 (centres undefined) | x | x | x | x | x | -3
CC(C)C(=O)Nc1nc2c(ncn2[C@H]2CC(O)[C@@H](CO)O2)c(=O)[nH]1 (some centres undefined) | i | u | -21% | -9 | u | x
COc1ccc(C(=O)Nc2ccc3[nH]ccc3c2)cc1 | 16µM* | 16µM* | -20% | -89* | u | u
Cc1cc(C)cc(N2CCn3c2nc2c3c(=O)n(Cc3c(F)cccc3Cl)c(=O)n2C)c1 | x | x | 9% | x | -13% | -5
COc1cccc(Cn2c(=O)c3ccccc3n3nc(C)cc23)c1 | 21µM* | u | 4% | 16 | -15% | 7
CC(C)CNC(=S)NC(=O)c1csc([N+](=O)[O-])c1 | i | i | 2% | -87* | u | -7
CCOC(=O)Nc1ccc2c(c1)ncn2C1CCCCC1 | 18µM* | i | 7% | 17 | 17% | -4
CSc1nc(N(C)NC(=O)c2ccccc2)c2ccccc2n1 | 1.2µM* | 1µM* | -24% | -2 | -2% | 14
O=C(O)CCCC[P+](c1ccccc1)(c1ccccc1)c1ccccc1 | x | x | x | x | x | 2
COC(=O)[C@]12C[C@H](CC(=O)N3CCC(c4ccccc4)CC3)C(=O)N(Cc3ccc(Cl)cc3Cl)C1=C[C@H](COCc1ccccc1)O[C@@H]2C | x | x | x | x | x | -1
O=C(Nc1ccc(C#Cc2ccccc2)cc1)C1CC1 | 15µM* | i | u | 2 | u | -11
Cc1ccccc1CSCC(=O)c1c(N)n(CC(C)C)c(=O)n(C)c1=O | 18µM* | u | -2% | 9 | x | -3
Cc1ccc2nc(/C=C/c3ccc(N(C)C)cc3)ccc2c1 | u | i | x | x | x | x
COC(=O)[C@]12C[C@H](CC(=O)NCCCN3CCCC3=O)C(=O)N(Cc3cccc4ccccc34)C1=C[C@H](C1CCCC1)O[C@@H]2C | x | x | x | x | x | 5
COC(=O)[C@]12C[C@H](CC(=O)NCCCN3CCCC3=O)C(=O)N(CCc3ccc(OC)c(OC)c3)C1=C[C@H](C(C)(C)C)O[C@@H]2C | x | x | x | x | x | -2
SMILES | KB-V1 cytotox | KB-3-1 cytotox | A549 tox | Giardia killer | Nrf2 inh | PI4K2A block
N#Cc1cnn(Cc2ccccc2)c1/N=C/N1CCOCC1 | i | i | 10% | 5 | -2% | -1
O=C(CSC1=Nc2ccccc2C2=NC(CCC(=O)NC3CCCCC3)C(=O)N12)Nc1cccc(C(F)(F)F)c1 (centres undefined) | i | i | u | x | 12µM* | -4
COc1ccc(CCNc2nc(-c3cccnc3)cs2)cc1OC | u | i | -6% | -11 | 23µM* | 4
CS(=O)(=O)c1ccc(NC(=O)c2cccc(S(=O)(=O)N3CCN(Cc4ccccc4)CC3)c2)cc1 | u | u | -17% | 9 | 13µM* | -2
Oc1ccc(Cl)cc1-c1cc(-c2cccc(Br)c2)n[nH]1 | 21µM* | u | u | 7 | u | -3
CCN(C[C@H]1[C@@H](c2ccc(C3=CCCC3)cc2)[C@H](CO)N1Cc1ccccn1)S(=O)(=O)c1ccccc1[N+](=O)[O-] | x | x | x | x | x | -7
COC(=O)c1ccc(Cl)cc1NC(=O)N1CC=C(c2c[nH]c3ccccc23)CC1 | i | i | -2% | x | -22% | 1
O=C(Nc1ccc(C(=O)N2CCN(c3cccc(Cl)c3)CC2)cc1)c1nsc2ccccc12 | i | i | 0% | x | x | -2
CCS(=O)(=O)c1c(Nc2ccc(F)c(Cl)c2)sc(C(=O)c2ccccc2)c1N | i | i | u | x | 21µM* | -1
COc1cc2c(cc1NC(=O)c1cccc(S(=O)(=O)N(C)C)c1)oc1ccccc12 | 10µM* | i | -9% | 3 | u | 4
O=C(c1ccccc1)c1ccc(OCC(O)CN2CCN(S(=O)(=O)N3CCCCC3)CC2)cc1 (centres undefined) | 2.1µM* | 23µM* | u | -7 | x | -1
O=[N+]([O-])c1ccccc1S(=O)(=O)NCc1ccccn1 | i | i | x | x | x | x
COC(=O)c1ccc(Cl)cc1N(Cc1c(F)cccc1Cl)S(C)(=O)=O | i | i | u | -10 | 18µM* | 8
O=C(CN1CCN(c2ccccn2)CC1)N1c2ccccc2Sc2ccc(C(F)(F)F)cc21 | u | u | -28% | -7 | -16% | 1
CC[C@H](C)[C@H]1O[C@]2(CC[C@@H]1C)C[C@@H]1C[C@@H](CC=C(C)[C@@H](O[C@H]3C[C@H](OC)[C@@H](O[C@H]4C[C@H](OC)[C@@H](O)[C@H](C)O4)[C@H](C)O3)[C@@H](C)C=CC=C3CO[C@@H]4[C@H](O)C(C)=C[C@@H](C(=O)O1)[C@]34O)O2 | 23µM* | 7.3µM* | 23µM* | 11 | 5.8µM* | -3
Cc1ccc(Nc2nc(C)nc3c2oc2ccccc23)cc1 | u | i | -2% | 4 | u | 1
Cc1ccc(Cn2nnnc2CN2CCC(c3nc4ccc(Cl)cc4[nH]3)CC2)cc1 | 3.3µM* | 18µM* | -10% | 20 | u | 2

Screening data: PubChem, National Center for Advancing Translational Sciences (NCATS)
